In the library only some 21% were active in any assay of this set; here they are far more common.
Shiga toxin inh = A qHTS for Small Molecule Inhibitors of Shiga Toxin; Vero cells, Shiga toxin protein synthesis inhibition reporter; inhibition, % at 38.7 µM; 290,000 tested, 9.2% active; in the data active = inhibition mostly above about 28%, no sharp cut-off; inactive = mostly below about 43%; also: 0% is about no effect
AMA1-RON2 inh = qHTS for Inhibitors of AMA1-RON; Towards Development of Antimalarial Drug Lead: Primary Screen; Plasmodium falciparum AMA1 (3D7) - RON2 peptide interaction; AlphaScreen AMA1-biotinylated RON2 peptide binding; Potency, µM (titrated, usually from 58.2 µM), inactives show top-dose activity change, negative = inhibition, most hits filed as inhibitors; 360,000 tested, 0.2% active; AID 720542, 2013;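 also: potency is read from the fitted curve at half-maximal effect; 0% = vehicle wells and -100% = peptide control; nearly all actives have a fitted effect of over 45% in size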
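AMA1 (3D7) with his tag at 25 nM final met compounds first, then biotinylated RON2 peptide at 25 nM; detection used donor plus acceptor beads, 10 µg/mL apiece, read by AlphaScreen after 30 min at room temperature.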
CHX counter = Cycloheximide Counterscreen for Small Molecule Inhibitors of Shiga Toxin | cell reporter, cycloheximide protein synthesis inhibition counterscreen | max response, % | 300,000 tested, 12% active | AID 2314, 2010; in the data active = max response mostly above about 13%, no sharp cut-off; inactive = mostly below about 14%; also: read at 38.3 µM for the half of the compounds with a filed dose; 0% is about no effect
Pf growth 48h = Primary qHTS for delayed death inhibitors of the malarial parasite plastid, 48 hour incubation; P. falciparum luciferase growth in erythrocytes, 48 h; Potency, µM (highest dose often 28.7 µM), inactives show at the top dose activity change, negative = inhibition, hits mostly inhibitors; 310,000 tested, 5.9% active; AID 504832, 2011; also: potency is read from the fitted curve at half-maximal effect; % is scaled to controls: 0 for no effect and ±100 for the full control effect
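Read-out is firefly luciferase luminescence from an integrated reporter in P. falciparum, so falling signal marks reduced parasite growth. Infected erythrocytes were at 2% hematocrit and 0.1% parasitemia (final) in Albumax-supplemented RPMI 1640.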
Pf growth 96h = Primary qHTS for delayed death inhibitors of the malarial parasite plastid, 96 hour incubation. 320,000 tested, 6.9% active. AID 504834, 2011. P. falciparum luciferase reporter growth, 96 h. Potency, µM (titrated, usually from 28.7 µM), for the others: top-dose activity change, negative = inhibition, most hits filed as inhibitors; also: potency is read from the fitted curve at half-maximal effect; % is scaled to controls: 0 for no effect and ±100 for the full control effect
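Delayed-death screen, second-generation endpoint: infected erythrocytes, 2% hematocrit, 0.05% parasitemia final; 96 hours at 37 C, 5% CO2; luciferase detection reagent; luminescence decrease equals reduced growth.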
HCV inhibitor = qHTS Assay for Inhibitors of Hepatitis C Virus (HCV) | Huh7.5.1 HCVcc-Cre infection, luciferase reporter, 44 h | Potency, µM (doses to about 41.8 µM), for the others: at the top dose activity change, negative = inhibition, most hits filed as inhibitors | 340,000 tested, 3.4% active | AID 651820, 2012; also: potency is read from the fitted curve at half-maximal effect; % is scaled to controls: 0 for no effect and ±100 for the full control effect
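Cells seeded at 1,000/well and cultured 4 h, then compounds added followed by HCVcc-Cre virus (~0.5 moi). After 44 h further culture, luciferase substrate was added, plates held 15 min at room temperature, and luminescence read for 15 sec.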
Starred values were filed as active, the others as inactive; i = inactive; ? = inconclusive; . = no result shown; [ ] = dose if it differs, or a comment. Unless noted, calls follow the shape of the dose curve; as a rule, active = well fitted curve in the direction sought with a large enough effect; inconclusive = small, poorly fitted or top-dose-only effect, or another doubt; inactive = no such curve, though single readings can be large; an effect the other way counts as inactive or inconclusive.

SMILES	Shiga toxin inh	AMA1-RON2 inh	CHX counter	Pf growth 48h	Pf growth 96h	HCV inhibitor
CC1CCC(C(C)C)C(OC(=O)C[n+]2cc(-c3ccc(Cl)cc3)n3c2CCC3)C1 (centres undefined)	9	2%	-4	?	?	-15%
O=C(O)c1ccc(S(=O)(=O)/N=C2\C=C(Nc3ccccc3F)C(=O)c3ccccc32)cc1	33	-10%	9	2.6µM*	?	10µM*
Oc1c(N=NC(=S)Nc2ccccc2F)c2ccccc2n1Cc1cccc(Cl)c1	11	11%	9	?	14%	?
Cc1ccc(-n2nnnc2SCC(=O)NC(=O)Nc2ccc3c(c2)OCCO3)cc1	75*	3%	23*	29%	-26%	11%
CCOC(=O)c1c(C)n(OCc2ccccc2)c2ccc3c(no[n+]3[O-])c12	-2	-4%	1	-8%	.	7.1µM*
COC(=O)C1=C(Nc2ccc(C)cc2)C=C(C)C(C(=O)OC)C1c1ccc(OC)cc1 (centres undefined)	-11	-1%	5	4.1µM*	?	?
N#Cc1c(NCCCO)nc(-c2ccccc2)c2c1CCCC2	-19	21%	-6	9%	?	-19%
O=C(O)C1CCCN1c1nc(-c2ccc(Cl)c(Cl)c2)cc(C(F)(F)F)n1 (centres undefined)	.	5%	.	?	?	?
Cc1nnc(Nc2ccc(O)cc2)[nH]c1=O	-6	2%	-3	16%	50%	14µM*
O=C(CSc1nc2ccccc2n1CC(=O)N1CCCC1)N1CCN(C(=O)c2ccco2)CC1	9	11%	-2	-16%	6.6µM*	7%
Cc1ccccc1C(=O)Nc1ccc2c(c1)OCCO2	20	4%	18*	194%	?	-5%
CCC1CCC2(CC1)NC(=O)N(CC(=O)Nc1ccc(OC)c(Cl)c1)C2=O (centres undefined)	.	-5%	.	10%	38%	-26%
COC(=O)C1=C(c2ccc(F)cc2OCc2ccccc2)C[C@@H]2CC[C@H]1N2C(=O)NCc1ccc([N+](=O)[O-])cc1	.	-2%	.	12µM*	?	?
Cc1nonc1C(=O)N/N=C/c1ccccc1	87*	-6%	39*	-3%	-7%	14%
CC(Oc1ccc(F)cc1)C(=O)Nc1cc(S(=O)(=O)N2CCCCC2)ccc1N1CCN(C)CC1 (centres undefined)	.	-1%	.	.	.	-21%
NS(=O)(=O)c1ccc(CNC(=O)c2ccc(S(=O)(=O)NCc3ccco3)cc2)cc1	.	4%	.	9%	3%	7%
O=C(NCCCN1CCCC1)c1cc2c(Cl)nc3ccccc3c2s1	10	0%	-5	?	5.9µM*	18µM*
N/C(=N\OC(=O)COc1ccccc1)c1ccccn1	66*	3%	34*	143%	53%	1%
COc1cccc(-c2nnc(-c3ccc4ccccc4c3)o2)c1	.	1%	.	.	.	-18%
COc1ccccc1NC(=O)c1cc2cc(Br)ccc2cc1O	85*	6%	24*	2.9µM*	?	11µM*
COc1ccc(NS(=O)(=O)c2cc(NC(=O)C(CC(C)C)NC(N)=O)ccc2N2CCOCC2)cc1 (centres undefined)	.	3%	.	.	.	9%
Cc1cc(Cl)c2oc(C(=O)N(CCO)Cc3ccccc3)c(C)c2c1	64*	-2%	21*	?	?	-9%
CCN(CC(=O)N1CCOCC1)S(=O)(=O)c1ccc2ccccc2c1	0	1%	-3	-3%	-44%	9%
COc1ccc(S(=O)(=O)Nc2ccccc2C(=O)NCc2cccnc2)cc1OC	-4	1%	0	3%	35%	?
CN1CCC(NC(=O)Nc2ccc(Br)cc2)CC1	29	1%	1	?	?	-27%
SMILES	Shiga toxin inh	AMA1-RON2 inh	CHX counter	Pf growth 48h	Pf growth 96h	HCV inhibitor
COc1ccc(S(=O)(=O)N2CCCCC2)cc1NC(=O)CCNC(=O)c1ccco1	.	-14%	.	9.3µM*	?	4%
CN(C)C(=O)CNc1ccn2nc(-c3cccc(Cl)c3)cc2n1	.	3%	.	.	.	.
COc1ccc(-n2c(COc3cccc4ccccc34)nnc2SC(C)C(=O)O)cc1 (centres undefined)	-9	5%	-1	15%	?	14%
COc1ccc(-c2cc(C(=O)N3CCCc4ccccc43)no2)cc1	94*	-12%	44*	-15%	71%	-1%
CCNC(=O)C1(C)CCCN1C(=O)c1cnc2ccccc2n1 (centres undefined)	.	17%	.	.	.	.
C[C@]12CC[C@H]3c4ccc(O)cc4CC[C@@H]3[C@H]1CC[C@@H]2OP(=O)(O)O	.	.	.	-12%	-7%	.
COc1cccc(/C=N/NC(=O)C(C)n2nnc3ccccc32)c1 (centres undefined)	23	52%	25*	14%	3%	10%
COc1ccc(NC(=O)CSc2nn3c(=O)c(C)nnc3s2)cc1	-4	86%	-3	?	12µM*	3%
O=c1c2c(nc3cc(-c4cccc(F)c4)[nH]n13)CCC2	95*	20%	51*	150%	1%	-4%
O=C(NCCc1ccc(Cl)cc1)c1ccc2[nH]c(=O)c(=O)[nH]c2c1	25	1%	12	14%	26%	7%
O=CNc1cc(-c2cccc(O)c2)cn2c(-c3ccc(F)cc3)cnc12	.	20%	.	.	.	.
CC(C)(C)C(=O)NC(=S)NNC(=O)c1sc2ccccc2c1Cl	26	66%	48*	?	316%	?
COc1ccc(OC)c(N/C(C)=C/C(=O)c2ccncc2)c1	-11	-10%	-3	-17%	173%	?
Cc1[nH]c2ccccc2c1N=Nc1ccccc1C(=O)O	48*	46%	17*	?	10µM*	0%
Cc1cc(=O)[nH]c(N2CCN(Cc3ccccc3)CC2)n1	-15	-6%	-3	-16%	237%	-2%
O=S(=O)(Nc1ncccn1)c1ccc(-n2cnnn2)cc1	-3	6%	-6	-1%	18%	5%
Cc1onc(-c2c(F)cccc2Cl)c1C(=O)Nc1cccc(S(=O)(=O)N2CCOCC2)c1	.	20%	.	.	.	-11%
COc1ccccc1-c1cnc(C(O)c2cc(C)c(OC)c(C)c2)[nH]1 (centres undefined)	.	8%	.	.	.	.
N#CCCCCn1c(-c2cncs2)nc2ccccc21	20	41%	5	1%	.	3%
CC(NC(=O)CN1C(=O)NC2(CCCCC2)C1=O)c1ccc(S(N)(=O)=O)cc1 (centres undefined)	.	-21%	.	.	.	-5%
O=C(NC(=S)Nc1ccccc1CO)C1CCCCC1	.	5%	.	.	.	-9%
